Source: PubChem BioAssay
In the library only some 7.5% were active in any assay of this set; here they are far more common.
Rab9 prom act: activates the Rab9 promoter. Huh7 Rab9 promoter-luciferase reporter, luminescence, 24 h. Potency, µM (top dose mostly 9.22 µM), for the others: at the top dose activation, negative = inhibition, actives largely listed as activators. AID 485297. 2.8% of 320,000 active; note: % of control where 0% means no effect; nearly all actives have a fitted effect of over 60% in size
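Quantitative HTS format; Huh7 Rab9-luciferase reporter cells (1500/well) receive compound 2 h post-plating, incubate 24 h at 37 °C, then get luciferase reagent for 10 min before luminescence reading.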
SMN2 splice up: SMN2 splice variant enhancement; HEK293 SMN2-luciferase splicing reporter, luminescence, 30-36 h; Potency, µM (series often up to 46.1 µM), without a hit: at the highest dose activity change, positive = activation, hits mostly activators; 2.8% of 210,000 active; AID 1458; note: % of control where 0% means no effect; nearly all actives have a fitted effect of over 55% in size
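qHTS luciferase splicing reporter: luminescence rises when SMN2 exon 7 is included in transfected HEK293 cells. Compound exposure lasted 30-36 h at 37C, with 4.5 mM final sodium butyrate as control, followed by a ONE-Glo read.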
NPC1 promoter act: NPC1 promoter activation | Huh7 NPC1 promoter luciferase reporter, 24 h | Potency, µM (highest dose often 9.22 µM), without a hit: top-dose activation, usual class: activators | 2.4% of 320,000 active; note: % of control where 0% means no effect; nearly all actives have a fitted effect of over 60% in size
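Stable NPC1-promoter luciferase Huh7 line; cpd (DMSO) 24 h, 37 °C, 5% CO2; Amplite luciferase reagent 10 min RT; luminescence readout. qHTS format.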
Luc counter: blocks Kinase-Glo luciferase, a counter-screen artifact; Q27757; Kinase-Glo luciferase, ATP luminescence, 8 min; Potency, µM (top dose mostly 38.3 µM), for the others: top-dose activity change, negative = inhibition, most hits filed as inhibitors; 0.28% of 200,000 active; note: % is set by controls: 0 for no effect and ±100 for the full control effect; nearly all actives have a fitted effect of over 60% in size
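Inhibition of Kinase-Glo luciferase light generation was assessed at 10 uM ATP in pH 7.2 imidazole buffer, with luminescence measured after eight minutes at ambient temperature.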
ELG1 genotoxic: induces genotoxicity in HEK293T cells with luciferase-tagged ELG1; HEK293T ELG1-luciferase reporter, luminescence, 16 h; Potency, µM (series often up to 46 µM), inactives show top-dose activity change, positive = activation, actives largely listed as activators; 1.3% of 330,000 active; AID 504466; note: % of control where 0% means no effect; nearly all actives have a fitted effect of over 60% in size
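ELG1-luciferase HEK293T cells, 2,000/well; compound pinned in; 16 hr, 37 °C, 5% CO2; ONE-Glo, 30 min RT; luminescence on CCD imager.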
FLuc counter: firefly luciferase modulation, counter-screen for miR-21 project | 6.9% of 360,000 active | Potency, µM (highest dose often 57.5 µM), for inactives: top-dose activity change, negative = inhibition, actives largely listed as inhibitors | purified FLuc, Km substrates, luminescence inhibition | AID 588342 | P08659;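 note: plate controls were vehicle for no effect and reference inhibitor for full effect; nearly all actives have a fitted effect of over 55% in size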
Target sequence (P08659 whole entry, looked up): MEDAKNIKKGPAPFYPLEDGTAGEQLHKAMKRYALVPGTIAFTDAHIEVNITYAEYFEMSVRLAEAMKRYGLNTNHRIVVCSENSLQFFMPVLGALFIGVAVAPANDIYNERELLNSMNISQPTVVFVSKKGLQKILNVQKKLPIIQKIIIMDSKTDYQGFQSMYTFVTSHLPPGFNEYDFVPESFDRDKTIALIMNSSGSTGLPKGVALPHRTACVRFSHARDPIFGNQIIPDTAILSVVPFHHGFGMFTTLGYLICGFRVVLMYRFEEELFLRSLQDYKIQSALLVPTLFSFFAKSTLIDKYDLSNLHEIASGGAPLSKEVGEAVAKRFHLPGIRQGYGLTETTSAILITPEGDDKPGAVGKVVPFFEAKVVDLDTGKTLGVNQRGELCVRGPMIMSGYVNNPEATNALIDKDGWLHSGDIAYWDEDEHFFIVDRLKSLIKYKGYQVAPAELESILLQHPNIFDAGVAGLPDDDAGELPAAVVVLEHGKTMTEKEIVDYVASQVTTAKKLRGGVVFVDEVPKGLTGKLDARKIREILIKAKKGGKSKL
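Biochemical qHTS of compounds, final roughly 60 µM downward over six points, against 10 nM purified firefly luciferase using Km concentrations of substrates (10 uM D-luciferin, 10 uM ATP) in Tris acetate pH 7.5 buffer; luminescence output.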
Starred values were filed as active, the others as inactive; u = inconclusive; x = no result given; [ ] = dose if it differs, or a comment. Calls come from the whole dose curve; as a rule, active = well fitted curve in the direction sought with a large enough effect; inconclusive = small, poorly fitted or top-dose-only effect, or another doubt; inactive = no such curve, though single readings can be large; an effect the other way counts as inactive or inconclusive. Potency is the fitted concentration of half-maximal effect.

SMILES	Rab9 prom act	SMN2 splice up	NPC1 promoter act	Luc counter	ELG1 genotoxic	FLuc counter
CC(C)CSc1nnc2c3ccccc3n(C)c2n1	5.9%	x	18.3%	x	u	10.7µM*
COC(=O)c1ccccc1NC(=O)c1ccc2c(c1)OCCCO2	2µM*	x	u	x	u	19µM*
CCOC(=O)N1CCN(C(=S)NC(=O)/C=C/c2ccc(C)cc2)CC1	-1.2%	x	-4.5%	x	0.5%	13.5µM*
O=C(c1c(F)cccc1F)N1CCN=C1SCc1ccccc1	-1.2%	x	-2.0%	x	-3.4%	0.6%
O=C(Nc1ccc2c(c1)Cc1ccccc1-2)[C@@H]1[C@H](C(=O)O)[C@]2(Cl)C(Cl)=C(Cl)[C@@]1(Cl)C2(Cl)Cl	x	5.4%[9.22 µM]	x	-5.0%[7.66 µM]	x	x
CCOC(=O)C(/C(N)=N/C(=O)Nc1ccccc1)=C(\C)O	1.5%	-4.3%	6.3%	-7.7%	4.2%	6.01µM*
CN(C)c1ccc(/C=N/Nc2nc3ccccc3o2)cc1	0.1µM*	x	u	x	u	0.536µM*
O=C(CCS(=O)(=O)c1ccccc1)Nc1ccc(-c2nc3ccccc3s2)c(O)c1	1.26µM*	2.51µM*	u	-3.1%	14.1%	2.6%
COc1ccc(Cc2nnc(SCC(=O)Nc3ccc(N4CCOCC4)cc3)o2)cc1	0.8%	x	1.0%	x	-2.4%	-13.8%
CCCC(=O)c1ccc(N2CCOCC2)c(F)c1	24.6%	-9.0%	u	-6.5%	6.2%	u
COc1ccc(C(C#N)=C2C=CC(=NO)C=C2)cc1	0.1%	x	-1.3%	x	-3.6%	16.9µM*
O=C(COC(=O)Cc1n[nH]c(=O)c2ccccc12)Nc1c(Cl)cccc1C(F)(F)F	1.8%	x	-2.4%	x	-1.9%	-6.3%
COc1ccc(-n2c(=O)cnc3cnc(Oc4cccc(Cl)c4)nc32)cc1	x	-8.2%	x	-1.8%	x	x
O=C(NC(=S)NCc1ccccc1)c1ccccc1[N+](=O)[O-]	-1.7%	-9.4%	-5.0%	3.6%	-4.1%	-0.5%
Cc1cccc(-c2nc(CSCC(=O)N3CCN(c4ccccc4)CC3)c(C)o2)c1	x	-38.7%	x	x	x	-16.5%
COc1ccc(OCc2cc(C(=O)N3CCSCC3)no2)c(Cl)c1	2.82µM*	x	2.82µM*	x	u	10.7µM*
Cc1c(NC(=O)c2ccc3c(c2)C(=O)N(CC2CCCO2)C3=O)cccc1C(=O)O (configuration not stated)	1.3%	15.2%	-2.6%	1.2%	2.3%	15.1µM*
CCn1c(C)nc2cc(C(=O)NNC(=O)CCC3CCCC3)ccc21	3.6%	4.6%	-1.8%	4.4%	3.2%	-10.9%
O=S(=O)(c1ccc(Cl)cc1)c1nc(-c2cccs2)oc1N1CCCCC1	x	-8.3%	x	x	x	-8.7%
CCn1c(=O)c2sccc2n2c(CCCC(=O)N3CCN(c4ccc(F)cc4)CC3)nnc12	x	x	x	x	x	1.3%
Nc1cccc2c1C(=O)N(CC(=O)NC13CC4CC(CC(C4)C1)C3)C2=O	-2.7%	-3.0%	-0.5%	7.3%	0.5%	-1.7%
CN(C)c1ccc(C(=O)OCC(=O)c2ccc[nH]2)cc1	x	x	x	x	16.4µM*	x
COc1ccccc1CNC(=O)c1ccc2c(c1)CCN2S(=O)(=O)c1ccc(Cl)cc1	x	-14.3%	x	x	x	-2.1%
COC(=O)c1ccc(CSc2ncnc3c2nnn3-c2ccc(F)cc2)o1	-8.7%	-10.0%	2.7%	3.3%	3.2%	8.49µM*
O=S(=O)(Nc1cccc(-c2ccc(N3CCCC3)nn2)c1)c1cc(F)ccc1F	x	x	x	x	x	6.01µM*
SMILES	Rab9 prom act	SMN2 splice up	NPC1 promoter act	Luc counter	ELG1 genotoxic	FLuc counter
Cc1nnc(SCc2nc3ccccc3s2)n1N	-28.7%	x	10.6%	-6.7%	13µM*	9.53µM*
Cc1ccc(C)c(N2CCN(C(=O)c3cc(S(=O)(=O)N4CCCCC4)cn3C)CC2)c1	x	x	x	x	x	-4.8%
CCC(C)c1ccc(OCC(=O)Nc2cccc(-c3nc4ncccc4o3)c2)cc1 (configuration not stated)	x	2.9%	x	x	x	7.57µM*
CCOC(=O)N1CCN(C(=O)c2cc(COc3cccc(C(C)=O)c3)on2)CC1	u	x	22.9%	x	12.8%	u
O=C(CSc1nnc(NCc2ccccc2)s1)c1ccco1	9.9%	9.2%	17.3%	-2.4%	4.9%	15.1µM*
O=C(Oc1ccccc1C(=O)Nc1ccccc1)c1ccccc1Br	19.0%	23.1%	-4.1%	2.0%	u	16.9µM*
O=C(c1ccccc1)c1cccc(C(=O)c2ccccc2)c1	2.0%	x	5.4%	x	-4.5%	-14.1%
COc1cccc(NC(=O)CN2C(=O)CC(c3ccco3)Sc3ccccc32)c1 (configuration not stated)	x	-9.1%	x	x	x	-17.1%
O=Cc1ccc(OCC(=O)N2CCc3ccccc32)c(Br)c1	19.2%	x	5.6%	x	u	7.57µM*
Cc1ccccc1CSc1ccc(-c2cccs2)nn1	x	x	x	x	x	7.57µM*
CCc1ccc(S(=O)(=O)Nc2cccc(-c3ccc(N4CCOCC4)nn3)c2)cc1	x	x	x	x	x	8.49µM*
Cc1nn(CC(=O)NCc2cccs2)c(=O)c2nn(-c3ccccc3)c(C)c12	-0.5%	x	-0.2%	x	1.2%	-4.3%
Cc1ccccc1-c1noc(-c2ccccc2F)n1	2.24µM*	u	2.51µM*	-21.1%	6.51µM*	1.9µM*
Cc1ccc(N=Nc2c(N)nn3c(N)c(C#N)c(C)nc23)cc1	-23.1%	x	-8.3%	-0.9%	-3.5%	-1.5%
CC(=O)Nc1ccc(Nc2cc(C)nc3c(-c4ccc(Cl)cc4)c(C)nn23)cc1	-6.0%	-28.7%	-7.1%	4.6%	0.0%	0.0%
Cc1ccc(Cl)c(NC(=O)COC(=O)c2nn(-c3ccccc3)cc2O)c1Cl	x	x	x	x	-0.9%	x
COc1ccc(OC)c(/C=C2/Sc3ccccc3C2=O)c1	1.1%	x	0.9%	-9.8%	15.1%	9.53µM*
